# Measured values from PubChem BioAssay AID1159580 (chemical genetic matrix, 2015).
# Out of some 5,500 compounds screened, about 2,000 (36%) were called active. Inconclusive results (about 18%) are left out. Some of the results follow. A number with no mark means an inactive call. No stated cut-off is given here; in the data, active means normalized growth mostly below about 0.91 (no sharp cut-off); inconclusive means no clear call, values can overlap the other calls; inactive means mostly above about 0.92.
# Assay: chemical genetic growth profiling, strain panel (AID 1159580);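 further: tested at 20 µM; growth read once vehicle control cultures reached saturation at 30 °C; 1 = growth at the plate median or of vehicle wells; lower values mean less growth of the strain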
# Conditions: growth OD
smiles,measurement,setting,value
CCCCCCCCCCCC1=C(O)C(=O)C=C(O)C1=O,normalized growth,"S. cerevisiae deletion strains, locus YJL168C, strain set2, hits give low values",0.975
same,normalized growth,"S. cerevisiae deletion strains, locus YJL187C, strain SWE1 (second series), hits give low values",0.981
same,normalized growth,"S. cerevisiae deletion strains, locus YJR043C, strain POL32, hits give low values",0.584 (active)
same,normalized growth,"S. cerevisiae deletion strains, locus YKL068W, hits give low values",0.936 (active)
same,normalized growth,"S. cerevisiae deletion strains, locus YKL085W, strain MDH1 (second series), hits give low values",0.513 (active)
same,normalized growth,"S. cerevisiae deletion strains, locus YKL085W, strain MDH1, hits give low values",0.513 (active)
same,normalized growth,"S. cerevisiae deletion strains, locus YKL160W, strain elf1, hits give low values",0.805 (active)
same,normalized growth,"S. cerevisiae deletion strains, locus YKR001C, strain vps1, hits give low values",0.776 (active)
same,normalized growth,"S. cerevisiae deletion strains, locus YKR026C, strain gcn3, hits give low values",0.82 (active)
same,normalized growth,"S. cerevisiae deletion strains, locus YKR091W, strain srl3, hits give low values",0.911 (active)
same,normalized growth,"S. cerevisiae deletion strains, locus YLL001W, strain dnm1, hits give low values",0.502 (active)
same,normalized growth,"S. cerevisiae deletion strains, locus YLL026W, hits give low values",0.972
same,normalized growth,"S. cerevisiae deletion strains, locus YLL041C, strain sdh2, hits give low values",0.933
same,normalized growth,"S. cerevisiae deletion strains, locus YLR027C, strain aat2, hits give low values",0.839 (active)
same,normalized growth,"S. cerevisiae deletion strains, locus YLR039C, strain RIC1, hits give low values",0.296 (active)
same,normalized growth,"S. cerevisiae deletion strains, locus YLR058C, strain SHM2, hits give low values",1
same,normalized growth,"S. cerevisiae deletion strains, locus YLR102C, strain apc9, hits give low values",0.974
same,normalized growth,"S. cerevisiae deletion strains, locus YLR221C, strain rsa3, hits give low values",0.801 (active)
same,normalized growth,"S. cerevisiae deletion strains, locus YLR258W, strain gsy2, hits give low values",0.911 (active)
same,normalized growth,"S. cerevisiae deletion strains, locus YLR262C, strain YPT6 (second series), hits give low values",0.477 (active)
same,normalized growth,"S. cerevisiae deletion strains, locus YLR262C, strain YPT6, hits give low values",0.414 (active)
same,normalized growth,"S. cerevisiae deletion strains, locus YLR268W, strain sec22, hits give low values",0.756 (active)
same,normalized growth,"S. cerevisiae deletion strains, locus YLR320W, strain mms22, hits give low values",0.83 (active)
same,normalized growth,"S. cerevisiae deletion strains, locus YLR330W, strain CHS5, hits give low values",0.842 (active)
same,normalized growth,"S. cerevisiae deletion strains, locus YLR342W, strain FKS1 (second series), hits give low values",0.886
same,normalized growth,"S. cerevisiae deletion strains, locus YLR342W, strain FKS1, hits give low values",0.72 (active)
same,normalized growth,"S. cerevisiae deletion strains, locus YLR357W, strain rsc2, hits give low values",0.441 (active)
same,normalized growth,"S. cerevisiae deletion strains, locus YLR370C, strain arc18, hits give low values",0.242 (active)
same,normalized growth,"S. cerevisiae deletion strains, locus YLR371W, strain rom2, hits give low values",0.945
same,normalized growth,"S. cerevisiae deletion strains, locus YLR384C, strain iki3, hits give low values",0.989
same,normalized growth,"S. cerevisiae deletion strains, locus YLR418C, strain cdc73, hits give low values",0.819 (active)
same,normalized growth,"S. cerevisiae deletion strains, locus YML016C, strain PPZ1, hits give low values",0.991
same,normalized growth,"S. cerevisiae deletion strains, locus YML032C, strain rad52, hits give low values",0.882 (active)
same,normalized growth,"S. cerevisiae deletion strains, locus YML120C, strain ndi1, hits give low values",0.952
same,normalized growth,"S. cerevisiae deletion strains, locus YML124C, strain tub3, hits give low values",0.975
same,normalized growth,"S. cerevisiae deletion strains, locus YMR058W, strain fet3, hits give low values",0.0857 (active)
same,normalized growth,"S. cerevisiae deletion strains, locus YMR078C, strain ctf18, hits give low values",0.96
same,normalized growth,"S. cerevisiae deletion strains, locus YMR125W, strain sto1, hits give low values",0.832 (active)
same,normalized growth,"S. cerevisiae deletion strains, locus YMR129W, hits give low values",0.883 (active)
same,normalized growth,"S. cerevisiae deletion strains, locus YMR205C, strain PFK2, hits give low values",0.901
same,normalized growth,"S. cerevisiae deletion strains, locus YMR223W, strain ubp8, hits give low values",0.87 (active)
same,normalized growth,"S. cerevisiae deletion strains, locus YMR231W, strain pep5, hits give low values",0.69 (active)
same,normalized growth,"S. cerevisiae deletion strains, locus YMR263W, strain SAP30, hits give low values",0.766 (active)
same,normalized growth,"S. cerevisiae deletion strains, locus YMR307W, strain GAS1, hits give low values",0.378 (active)
same,normalized growth,"S. cerevisiae deletion strains, locus YNL067W, strain RPL9B, hits give low values",0.823 (active)
same,normalized growth,"S. cerevisiae deletion strains, locus YNL071W, strain lat1, hits give low values",0.912 (active)
same,normalized growth,"S. cerevisiae deletion strains, locus YNL128W, strain TEP1, hits give low values",0.683 (active)
same,normalized growth,"S. cerevisiae deletion strains, locus YNL209W, strain ssb2, hits give low values",0.61 (active)
same,normalized growth,"S. cerevisiae deletion strains, locus YNL233W, strain BNI4, hits give low values",0.857 (active)
same,normalized growth,"S. cerevisiae deletion strains, locus YNL248C, strain rpa49, hits give low values",0.757 (active)
same,normalized growth,"S. cerevisiae deletion strains, locus YNL250W, strain rad50, hits give low values",0.738 (active)
same,normalized growth,"S. cerevisiae deletion strains, locus YNL271C, strain bni1, hits give low values",0.636 (active)
same,normalized growth,"S. cerevisiae deletion strains, locus YNL298W, strain CLA4, hits give low values",0.66 (active)
same,normalized growth,"S. cerevisiae deletion strains, locus YNL307C, strain MCK1, hits give low values",0.857 (active)
same,normalized growth,"S. cerevisiae deletion strains, locus YNL322C, strain KRE1 (second series), hits give low values",0.922
same,normalized growth,"S. cerevisiae deletion strains, locus YNR049C, strain mso1, hits give low values",0.638 (active)
same,normalized growth,"S. cerevisiae deletion strains, locus YNR052C, strain pop2, hits give low values",0.866 (active)
same,normalized growth,"S. cerevisiae deletion strains, locus YOL012C, strain htz1",0.529
same,normalized growth,"S. cerevisiae deletion strains, locus YOL147C, strain pex11, hits give low values",0.871 (active)
same,normalized growth,"S. cerevisiae deletion strains, locus YOR001W, strain rrp6, hits give low values",0.86 (active)
same,normalized growth,"S. cerevisiae deletion strains, locus YOR061W, strain CKA2, hits give low values",0.986
same,normalized growth,"S. cerevisiae deletion strains, locus YOR069W, strain VPS5, hits give low values",0.983
same,normalized growth,"S. cerevisiae deletion strains, locus YOR070C, strain gyp1, hits give low values",0.97
same,normalized growth,"S. cerevisiae deletion strains, locus YOR080W, strain dia2, hits give low values",0.946
same,normalized growth,"S. cerevisiae deletion strains, locus YOR083W, strain WHI5, hits give low values",0.807 (active)
same,normalized growth,"S. cerevisiae deletion strains, locus YOR106W, strain vam3, hits give low values",0.637 (active)
same,normalized growth,"S. cerevisiae deletion strains, locus YOR136W, strain idh2, hits give low values",0.919 (active)
same,normalized growth,"S. cerevisiae deletion strains, locus YOR144C, strain elg1, hits give low values",0.877 (active)
same,normalized growth,"S. cerevisiae deletion strains, locus YOR184W, strain ser1, hits give low values",0.875
same,normalized growth,"S. cerevisiae deletion strains, locus YOR265W, strain rbl2, hits give low values",0.867 (active)
same,normalized growth,"S. cerevisiae deletion strains, locus YOR270C, strain vph1, hits give low values",0.298 (active)
same,normalized growth,"S. cerevisiae deletion strains, locus YOR290C, strain snf2, hits give low values",0.471 (active)
same,normalized growth,"S. cerevisiae deletion strains, locus YOR316C, strain cot1, hits give low values",0.999
same,normalized growth,"S. cerevisiae deletion strains, locus YPL051W, strain arl3, hits give low values",0.768 (active)
same,normalized growth,"S. cerevisiae deletion strains, locus YPL055C, strain LGE1, hits give low values",0.483 (active)
same,normalized growth,"S. cerevisiae deletion strains, locus YPL078C, strain atp4, hits give low values",0.647 (active)
same,normalized growth,"S. cerevisiae deletion strains, locus YPL106C, strain sse1, hits give low values",0.794 (active)
same,normalized growth,"S. cerevisiae deletion strains, locus YPL240C, strain hsp82, hits give low values",0.907 (active)
same,normalized growth,"S. cerevisiae deletion strains, locus YPL241C, strain CIN2, hits give low values",0.851 (active)
same,normalized growth,"S. cerevisiae deletion strains, locus YPR119W, strain clb2, hits give low values",0.986
same,normalized growth,"S. cerevisiae deletion strains, locus YPR141C, strain kar3, hits give low values",0.735 (active)
same,normalized growth,"S. cerevisiae deletion strains, locus YPR163C, strain tif3, hits give low values",0.977
same,normalized growth,"S. cerevisiae deletion strains, locus YPR167C, strain met16, hits give low values",0.846 (active)
same,normalized growth,"S. cerevisiae deletion strains, strain wtn01, hits give low values",0.871 (active)
same,normalized growth,"S. cerevisiae strains, strain wild type, hits give low values",0.693 (active)
